SMILES strings stand for the structures. Calls of active or inactive are those of the source. Where a call stands in place of a potency, no number is given. Calls follow the shape of the dose curve; as a rule, active = well fitted activation curve with a large enough effect in the repeat runs; inconclusive = weak or mixed curves; inactive = flat fitted curve, though single readings scatter.

A short description of this test: A CellTox Green Cytotoxicity Assay to monitor cytotoxicity in HepG2 cells - 0 hour (AID 1224882). Also: nearly all actives have a fitted effect of over 35% in size. As to conditions: CellTox Green fluorescence; series mostly up to 76.8 µM. The text has this:
National Center for Advancing Translational Sciences [NCATS]
NIH Chemical Genomics Center [NCGC]
U.S. Environmental Protection Agency [EPA]
National Institutes of Environmental Health Sciences [NIEHS]
National Toxicology Program [NTP]
Cell-based models are critical for drug discovery. Determining the natural cytotoxic effects resulting from test compounds is an essential research activity. A CellTox Green Cytotoxicity Assay to monitor cytotoxicity in real time of continues cell culture during 40 hours of the compound treatment was used to screen Tox21 10K library compounds in HepG2 cells. CellTox Green Cytotoxicity Assay is a nonlytic, homogeneous, biofluorescent method to measure cytotoxicity in cell culture after experimental manipulation. The assay system uses a proprietary asymmetric cyanine dye that is excluded from viable cells but preferentially stains the dead cell's DNA. […] Viable cells produce no appreciable increases in fluorescence. Therefore, the fluorescence signal produced by the binding interaction with dead cell DNA is proportional to cytotoxicity.
The mixture of HepG2 cell suspension and reagents were dispensed at 600cells/6 ul/well in 1536-well tissue culture treated black solid bottom plates using a Multidrop dispenser. After the assay plates were incubated at a 37 C/5% CO2 incubator for 5 hours, 23 nL of compounds dissolved in DMSO, positive and negative controls was transferred to the assay plate by a pintool work station. The plates were incubated at 37 C for 40 hours. The fluorescence intensity were measured at 0h, 8h, 16h, 24h, 32h and 40h time points using ViewLux plate reader during compound treatment.
As for `CCC(C)(C)c1ccc(O)c(C(C)(C)CC)c1`, the Potency entry is “inactive”.

For `CCC1(CC)C(=O)NC(=O)NC1=O`, the Potency entry is “inactive”.

In the case of `CC(C)C1(C)N=C(c2ncccc2C(=O)O)NC1=O` (stereo not given), the Potency entry is “inactive”.

Consider `COC(=O)C1(O)c2ccccc2-c2ccccc21`, for which the Potency entry is “inactive”.

Turning to `N#CC(C#N)=C(C#N)C#N`, the Potency entry was “inactive”.

For `Cc1cccc(C)c1NC1=NCCCS1`, the Potency entry is “inactive”.

`Cc1ccc(N)c(C)c1`: the Potency result is “inactive”.

As to `CCc1cnc(C2=NC(C)(C(C)C)C(=O)N2)c(C(=O)O)c1` (stereo not given), the Potency entry is “inactive”.

For `Nc1ccc2c(c1)Cc1ccccc1-2`, the Potency entry is “inactive”.

Take `CCC(=O)O[C@@H]1C=C2CCC3C(CCC4(C)C3CC[C@@H]4OC(=O)CC)C2CC1` (stereo not given in full): the Potency entry was “inactive”.

Consider `CCCCOC(=O)CCC(=O)OCCCC`, for which the Potency entry was “inactive”.

For `Nc1cc(Cl)cc(C(=O)O)c1Cl`, the Potency entry is “inactive”.

For the compound `CC(C)c1ccc(NC(=O)N(C)C)cc1`, the Potency result was “inactive”.

In the case of `C[C@@H]1C[C@@H]([C@H](O)CC2CC(=O)NC(=O)C2)C(=O)[C@@H](C)C1`, the Potency result was “inactive”.

Consider `O=S(=O)(c1ccccc1)c1ccccc1`, for which the Potency entry was “inactive”.

`C=CCOCC1CO1` (stereo not given): the Potency entry is “inactive”.

On to `CC(C)CCCCCCCOC(=O)c1ccccc1C(=O)OCCCCCCCC(C)C`, for which the Potency result was “inactive”.

For the compound `CCCC(C)(COC(N)=O)COC(=O)NC(C)C` (stereo not given), the Potency entry is “inactive”.

Regarding `C#CC(O)(C=CCl)CC` (stereo not given), the Potency entry was “inactive”.

Regarding `CCOC(=O)c1cn2nc(OP(=S)(OCC)OCC)cc2nc1C`, the Potency entry was “inactive”.

As for `O=C(O)C(O)C(O)C(=O)O` (stereo not given), the Potency entry is “inactive”.

`NCCc1cc(O)c(O)cc1O`: the Potency result was “inactive”.

For `COCc1cnc(C2=NC(C)(C(C)C)C(=O)N2)c(C(=O)O)c1` (stereo not given), the Potency entry is “inactive”.

As for `NC(=O)CF`, the Potency result is “inactive”.

Regarding `O=C(O)c1cc(I)cc(I)c1I`, the Potency result is “inactive”.

In the case of `COc1ccc2c(c1OC)C(=O)O[C@H]2[C@@H]1c2cc3c(cc2CCN1C)OCO3`, the Potency entry was “inactive”.

Regarding `CCCCC1C(=O)NC(=O)N(C2CCCCC2)C1=O` (stereo not given), the Potency entry was “inactive”.

In the case of `CC1(C)[C@H](C(=O)O[C@H](C#N)c2cccc(Oc3ccccc3)c2)[C@@H]1C=C(Br)Br`, the Potency entry was “inactive”.

Take `CCOC(C(=O)OCCN(C)C)(c1ccccc1)c1ccccc1`: the Potency entry was “inactive”.

Regarding `CC(Cc1ccccc1)NCc1ccccc1Cl` (stereo not given), the Potency result was “inactive”.

For the compound `CCSCc1ccccc1OC(=O)NC`, the Potency result was “inactive”.

For the compound `CCC1(CCC(C)C)C(=O)NC(=O)NC1=O`, the Potency result is “inactive”.

As to `C[C@H]1[C@@H]2Cc3ccc(O)cc3[C@@]1(C)CCN2C`, the Potency entry is “inactive”.

In the case of `CN1C(=O)CN=C(c2ccccc2)c2cc([N+](=O)[O-])ccc21`, the Potency result is “inactive”.

Turning to `CCCCC(CC)CO[N+](=O)[O-]` (stereo not given), the Potency result is “inactive”.

With `CCCCCCCCCCCCN(C)C`, the Potency entry was “inactive”.

Consider `Cc1ccccc1`, for which the Potency entry is “inactive”.

On to `CC(O)CN1CCN(CC(=O)[O-])CCN(CC(=O)[O-])CCN(CC(=O)[O-])CC1.[Gd+3]` (stereo not given), for which the Potency result was “inactive”.

Turning to `O=C(O)CCCOc1ccc(Cl)cc1Cl`, the Potency result is “inactive”.

As for `c1ccc2sc(SNC3CCCCC3)nc2c1`, the Potency entry is “inactive”.

(Values after PubChem BioAssay (Tox21).)
